Our source for the composite z-score and z-score values is PubChem BioAssay.

Active and inactive are the calls of the source. Unless noted, how the calls were made is not given here.

The test system of experiment [1] is XIP peptide (Xip251-270) binding. Description: XIP fragment 251-270 binding compounds – biochemical, small-molecule microarray, fluorescence 635/667 nm, 0.1 µg/mL protein, primary screen (AID 1182). Particulars: fluorescent protein binding, 635 nm, higher = more signal, called active from +8 up or from −8 down.
For a further experiment, the system named is XIP peptide (Xip251-270). Description: compounds binding XIP fragment 251-270 – biochemical, small-molecule microarray, fluorescence 635/667 nm, 0.5 µg/mL protein, primary screen (AID 1183). As to conditions: fluorescence 635 nm, higher = more signal.
Experiment [2] in a line: blood-stage malaria parasite viability loss – strain 3D7, DAPI fluorescence, 100 nL, primary screen (AID 1184).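 Further: parasites grown inside human red blood cells in medium with human serum.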 Particulars: P. falciparum 3D7 growth, 3 d, higher = more signal.
In experiment [3] the target is Homeobox protein Hox-A13 (Mus musculus) (UniProt Q62424). Description: disruptors of Hoxa13 oligonucleotide interaction – biochemical, fluorescence polarization, labeled oligonucleotide, primary screen (AID 1185). As to conditions: Hoxa13:DNA binding, 15 min, higher = more signal, called active from +8 up or from −8 down. Background: In fluorescence polarisation assays a small probe gives low polarisation when free and higher when bound to something large.
Chain of Homeobox protein Hox-A13 (Mus musculus) (Q62424 whole entry, looked up): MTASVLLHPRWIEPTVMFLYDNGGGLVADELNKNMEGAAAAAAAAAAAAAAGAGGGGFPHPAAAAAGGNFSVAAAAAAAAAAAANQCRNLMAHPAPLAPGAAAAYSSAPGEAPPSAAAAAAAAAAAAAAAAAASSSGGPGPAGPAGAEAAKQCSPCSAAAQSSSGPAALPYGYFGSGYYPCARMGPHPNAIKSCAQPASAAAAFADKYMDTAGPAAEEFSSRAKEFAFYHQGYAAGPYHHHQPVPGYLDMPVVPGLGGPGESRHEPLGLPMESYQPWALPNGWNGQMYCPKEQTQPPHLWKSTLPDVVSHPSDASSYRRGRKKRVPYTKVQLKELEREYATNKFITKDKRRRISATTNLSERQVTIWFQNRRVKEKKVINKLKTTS

Experiment [4] is described as follows: blockers of DNA damage checkpoint Chk1 activation – imaging, HeLa, hydroxyurea, phospho-Chk1 antibody, percent positive cells, primary screen (AID 1186). Particulars: hydroxyurea-induced phospho-Chk1 immunofluorescence imaging, higher = more signal.
The nature of experiment [5]: blockers of DNA damage checkpoint Chk1 activation – imaging, HeLa, hydroxyurea, phospho-Chk1 nuclear intensity, primary screen (AID 1187). As to conditions: hydroxyurea-induced phospho-Chk1 immunofluorescence imaging, higher = more signal.

With `CCCC=C(CCC)[C@@H](NS(=O)(=O)c1cccs1)c1ccc(C(=O)OC)cc1`, the composite z-score is 0.219 (inactive) in experiment [1] and 0.507 in the experiment with XIP peptide (Xip251-270). The z-score in experiment [2] is -0.677; in experiment [3], -3.19 (inactive); in experiment [4] it was -0.284 (inactive); in experiment [5], 0.0089 (inactive).

In the case of `O=C1O[C@H](c2ccccc2)[C@H](c2ccccc2)N2[C@H]1[C@@H](C(=O)Nc1nc3ccccc3s1)[C@]1(C(=O)Nc3ccc(C#CCCO)cc31)[C@H]2c1ccc(OCCO)cc1`, the composite z-score in experiment [1] is 0.497 (inactive); with XIP peptide (Xip251-270), 0.769. The z-score in experiment [2] is -1.19; in experiment [3] it was 1.37 (inactive); in experiment [4] it was -0.239 (inactive); in experiment [5], -0.262 (inactive).

On to `O=C1C2C=CC(C(O)c3c(F)cccc3Cl)N(Nc3ccccc3)C2C(=O)N1c1ccccc1` (stereo unspecified), for which the results for the composite z-score (in experiment [1]; in the experiment on XIP peptide (Xip251-270)) were 0.469 (inactive) and 0.702, respectively. Besides, the z-score in experiment [2] is -0.342; in experiment [3], -3.25 (inactive); in experiment [4], 0.653 (inactive); in experiment [5] it was 0.683 (inactive).

Regarding `COc1ccc([Si](C)(C)[C@@H]2[C@@H](CC(=O)N3Cc4ccccc4C[C@H]3CO)O[C@]3(C(=O)N(C)c4c(Br)cc(C)cc43)[C@H]2C)cc1`, the composite z-score in experiment [1] is -0.223 (inactive); in the experiment on XIP peptide (Xip251-270), 0.565. Further, the z-score in experiment [2] was -2.35; in experiment [3] it was -4.06 (inactive); in experiment [4], -0.79 (inactive); in experiment [5], -0.12 (inactive).

Regarding `CCCCCCC#C[Si](O[C@H](c1ccccc1)c1cn([C@H](CO)Cc2ccccc2)nn1)(C(C)C)C(C)C`, the composite z-score in experiment [1] is 0.207 (inactive); in the experiment on XIP peptide (Xip251-270), 0.0718. Further, the z-score in experiment [2] is 0.221; in experiment [3], -1.34 (inactive); in experiment [4], -0.653 (inactive); in experiment [5], -0.496 (inactive).

On to `C=CCOC(=O)[C@H]1[C@@H]2C(=O)O[C@@H](c3ccccc3)[C@@H](c3ccccc3)N2[C@@H](c2ccc(OCCOC(=O)[C@H]3C[C@H]4C(=O)N5CCC[C@H]5C(=O)N4[C@H]3c3ccc(O)cc3)cc2)[C@]12C(=O)Nc1ccccc12`, for which the values for the composite z-score (in experiment [1]; in the experiment with XIP peptide (Xip251-270)) were 0.0734 (inactive) and 0.803, respectively. Also, the z-score is -1.62 in experiment [2], 1.42 (inactive) in experiment [3], -0.398 (inactive) in experiment [4] and 0.207 (inactive) in experiment [5].

Take `O=C1OCC=C[C@H]2OC34C=CCN(c5ccc6ccccc6c5)C(=O)[C@H]3N(CCCCCCO)C(=O)[C@@H]4[C@@H]12` (stereo partly specified): the figures for the composite z-score (in experiment [1]; in the experiment on XIP peptide (Xip251-270)) were 0.458 (inactive) and 0.2, respectively. The z-score is -0.341 in experiment [2], -5.38 (inactive) in experiment [3], -0.261 (inactive) in experiment [4] and -0.572 (inactive) in experiment [5].

In the case of `CC1CC/C=C\[C@H]2OC34C=CCN(c5ccc(Cl)cc5)C(=O)[C@H]3N(CCO)C(=O)[C@]4(C)C2C(=O)O1` (stereo partly specified), the composite z-score in experiment [1] is 1.21 (inactive); in the experiment with XIP peptide (Xip251-270) it was 0.18. Also, the z-score is -0.515 in experiment [2], -4.66 (inactive) in experiment [3], -0.0711 (inactive) in experiment [4] and -0.271 (inactive) in experiment [5].

As to `C#CCN(Cc1ccccc1Br)C(/C=C/c1ccccc1)CO` (stereo unspecified), the composite z-score is 1.09 (inactive) in experiment [1] and -0.318 in the experiment on XIP peptide (Xip251-270). Besides, the z-score in experiment [2] was -1.02; in experiment [3], -6.39 (inactive); in experiment [4], -0.348 (inactive); in experiment [5] it was -0.323 (inactive).

With `CN(C)CCCNC(=O)[C@@]1(c2ccc([N+](=O)[O-])cc2)CC(=O)N(C2CCCCC2)[C@@H]1c1ccc(CO)cc1I`, the composite z-score in experiment [1] was -0.117 (inactive); in the experiment with XIP peptide (Xip251-270) it was 0.248. Besides, the z-score was -2.17 in experiment [2], 0.362 (inactive) in experiment [3], -0.227 (inactive) in experiment [4] and -0.413 (inactive) in experiment [5].

In the case of `O=C1OCCC/C=C\[C@H]2OC34C=CCN(Cn5nnc6ccccc65)C(=O)[C@H]3N(CCO)C(=O)[C@@H]4C12` (stereo partly specified), the composite z-score is -0.0143 (inactive) in experiment [1] and 0.96 in the experiment with XIP peptide (Xip251-270). The z-score in experiment [2] was -1.18; in experiment [3] it was -4.72 (inactive); in experiment [4] it was 0.0428 (inactive); in experiment [5], 0.371 (inactive).

On to `CCOC1=C2C(CN(S(=O)(=O)c3ccc(C)cc3)C2c2ccc(C)cc2)C2C(=O)N(c3ccccc3)C(=O)C2C1` (stereo unspecified), for which the composite z-score is -0.0729 (inactive) in experiment [1] and 0.457 in the experiment with XIP peptide (Xip251-270). Also, the z-score is 0.694 in experiment [2], -1.82 (inactive) in experiment [3], 0.218 (inactive) in experiment [4] and 0.402 (inactive) in experiment [5].

For `COC(=O)[C@@]1(Cc2ccc(F)cc2)[C@H]2c3cc(C(=O)N4CCCC4)n(Cc4ccc(C)o4)c3C[C@H]2CN1C(=O)c1ccccc1`, the values for the composite z-score (in experiment [1]; in the experiment on XIP peptide (Xip251-270)) were 0.205 (inactive) and 0.705, respectively. In addition, the z-score in experiment [2] was -1.14; in experiment [3], -4.22 (inactive); in experiment [4], -0.289 (inactive); in experiment [5], -0.163 (inactive).

As to `CCc1oc(CC[C@@H](CO)NC(=O)NCCn2cc(C3(O)CCCCC3)nn2)c(C(=O)OC)c1C(=O)OC`, the composite z-score was 1.53 (inactive) in experiment [1] and 0.875 in the experiment with XIP peptide (Xip251-270). Besides, the z-score in experiment [2] is -0.397; in experiment [3], -3.56 (inactive); in experiment [4], 0.259 (inactive); in experiment [5], -0.0163 (inactive).

Take `CN(C)CCCNC(=O)[C@@]1(c2ccc([N+](=O)[O-])cc2)CC(=O)N(C2CCCCC2)[C@@H]1c1ccc(CO)cc1`: the figures for the composite z-score (in experiment [1]; with XIP peptide (Xip251-270)) were -0.209 (inactive) and -0.0124, respectively. The z-score was -1.11 in experiment [2], -0.842 (inactive) in experiment [3], -0.196 (inactive) in experiment [4] and -0.495 (inactive) in experiment [5].

Regarding `COCCOC(=O)N1C(=O)[C@@]2(c3cc(C#Cc4ccc(OC)cc4)ccc31)[C@H](C(=O)N1CCCCCCC1)[C@H]1C(=O)O[C@H](c3ccccc3)[C@H](c3ccccc3)N1[C@@H]2c1ccc(OCCO)cc1`, the composite z-score is 2.79 (inactive) in experiment [1] and 0.635 in the experiment with XIP peptide (Xip251-270). Further, the z-score is -2 in experiment [2], -15.8 (active) in experiment [3], -0.442 (inactive) in experiment [4] and -0.617 (inactive) in experiment [5].
